Screening data: PubChem, The Scripps Research Institute Molecular Screening Center
ADAM17 inh = ADAM17 inhibitors, primary screen, biochemical, QFRET. Disintegrin and metalloproteinase domain-containing protein 17 (Homo sapiens), P78536. recombinant ADAM17, EDANS/DABCYL FRET peptide cleavage. inhibition, % at 6.95 µM. actives 0.83% (n = 370,000). AID 720648, 2013;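 active = inhibition above the mean of compounds lying between control limits plus 3 SD, set per campaign, cut at about 8.5% in these data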;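 note: 0% = DMSO-only wells as the low control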
ADAM10 inh = human ADAM10 inhibitors, primary screen, biochemical, QFRET, HTS; Disintegrin and metalloproteinase domain-containing protein 10 (Homo sapiens), O14672; recombinant ADAM10, EDANS/DABCYL FRET peptide cleavage, 3 h; inhibition, % at 7 µM; actives 0.62% (n = 370,000); AID 720582, 2013;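 active = inhibition above a per-campaign cutoff equal to the mean of compounds falling between control-based bounds plus 3 SD, cut at about 20% in these data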;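 note: 0% = DMSO wells while the 100% control is not disclosed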
PLCg1 inh = PLC-gamma1 enzyme inhibitors, primary screen, biochemical, fluorescence, purified enzyme. actives 0.84% (n = 370,000). inhibition, % at 12.2 µM. fluorogenic substrate. AID 720700, 2013; in the data active = inhibition above about 9.5%
proKLK7 act = proKLK7 zymogen activators, primary screen, biochemical, fluorescence intensity; purified proKLK7, EDANS-DABCYL substrate fluorescence; 100% is mature enzyme control, 0% vehicle; activation, % at 7 µM; Kallikrein-7 (Homo sapiens), P49862; actives 0.9% (n = 370,000);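 active = activation above the mean of all tested compounds plus 3 SD, computed per campaign excluding outliers beyond control limits, cut at about 13% in these data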
Target sequence (P49862 whole entry, looked up): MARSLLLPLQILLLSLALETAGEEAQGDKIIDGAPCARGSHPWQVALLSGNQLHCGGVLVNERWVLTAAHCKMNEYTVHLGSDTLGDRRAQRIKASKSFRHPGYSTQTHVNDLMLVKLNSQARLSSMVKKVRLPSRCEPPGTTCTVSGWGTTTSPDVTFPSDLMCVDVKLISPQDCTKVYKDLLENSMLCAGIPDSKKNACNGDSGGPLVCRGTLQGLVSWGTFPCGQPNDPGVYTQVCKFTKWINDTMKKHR
PLC-beta3 inh = human PLC-beta3 inhibitors, primary screen, biochemical, fluorescence. Purified PLC-beta3, fluorogenic substrate. inhibition, % at 12.2 µM. actives 0.18% (n = 370,000); in the data active = inhibition above about 11%;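 note: 0% = median of compound wells on plate and 100% = full blocker control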
HGIII-sPLA2 inh = human group III sPLA2 inhibitors, primary screen, biochemical, QFRET, BODIPY PC-A2 liposome substrate; QFRET BODIPY PC-A2 liposome hydrolysis, fluorescence; inhibition, % at 12.2 µM; actives 0.56% (n = 370,000);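 active = inhibition above mean plus 3 SD of compounds lying within the high and low control bounds, cut at about 19% in these data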;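 note: 0% = median of test compound wells and 100% = no enzyme DMSO wells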
ADAM10 confirm = human ADAM10 inhibitors, confirmation, biochemical, QFRET, triplicate. ADAM10 QFRET peptide cleavage, EDANS fluorescence. AID 743208, 2013. actives 1% (n = 2,100). inhibition, % at 6.95 µM. shares compounds with ADAM10 inh;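 active = inhibition above about 20% chosen separately for each screening run, limit read from the data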;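 note: 0% = DMSO wells and 100% = marimastat wells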
ADAM17 ctr = ADAM17 inhibitors, counter-screen for ADAM10 exosite inhibitor project, biochemical, QFRET, high throughput; shares compounds with ADAM10 inh; ADAM17 QFRET peptide cleavage, EDANS fluorescence; inhibition, % at 6.95 µM; actives 0.5% (n = 2,100); AID 743214, 2013;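 active = mean triplicate inhibition above the solvent-only control wells' mean plus 3 SD, cut at about 12% in these data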;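 note: 0% = DMSO wells and 100% = marimastat wells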
The depositor's hits bear a star; / = not tested or not shown; ! = not confirmed by another sample. Only some compounds are listed: those with a hit (about 3.4% of all), similar ones and a draw of the others.

SMILES | ADAM17 inh | ADAM10 inh | PLCg1 inh | proKLK7 act | PLC-beta3 inh | HGIII-sPLA2 inh | ADAM10 confirm | ADAM17 ctr
CC(C)NC(=O)c1onc(CSc2cccc3ccccc23)c1C(=O)O | -3.9 | 85.5* | -3.0 | -0.4 | -3.1 | -8.8 | -0.8 | 0.6
Cc1ccc(NC(=S)NNC(=O)c2ccc(N3CCOCC3)c([N+](=O)[O-])c2)cc1Cl | 6.6 | 20.9* | 0.2 | -0.1 | -2.1 | 16.5 | 4.4 | 0.1
O=S(Cc1ccc(Br)cc1)Cc1nnc(SCc2ccc(Br)cc2)n1-c1ccccc1 (stereo not drawn) | 8.3 | 21.9* | 2.8 | 0.3 | 0.9 | -27.6 | 6.0 | 1.7
COc1ccc(C(=O)n2cc(C(=O)c3cc(C)ccc3O)cn2)cc1 | -0.3 | 1.8 | 0.1 | 0.3 | -1.3 | -3.0 | / | /
O=c1[nH]cc(Cc2ccccc2)c(=O)[nH]1 | -3.4 | -5.9 | -5.3 | -0.7 | 1.6 | -1.8 | / | /
CC(N)c1csc(Nc2cc(Oc3ccccc3)ncn2)n1 (stereo not drawn) | -5.1 | -22.1 | 5.1 | -0.5 | -12.0 | 17.3 | / | /
FC(F)(F)c1ccc(C2[C@H]3CN(CC4CCCCC4)[C@H](c4ccccc4)C34CC2(c2cccnc2)C4)cc1 (stereo partly drawn) | -3.4 | -8.5 | 3.1 | 0.0 | -3.4 | 9.2 | / | /
COc1ccc(N(C)S(=O)(=O)c2cccc(C(=O)Nc3cc(OC)ccc3OC)c2)cc1 | 6.6 | 20.5* | -8.8 | 1.3 | -10.8 | -13.2 | 6.9 | 1.8
COC(=O)CN1C(=S)N(c2ccc(Cl)cc2)C(=O)C1CC(=O)Nc1ccc(Cl)cc1 (stereo not drawn) | 7.5 | 21.8* | -0.1 | 0.0 | 2.3 | -7.2 | 3.6 | 0.5
CSc1nc(O)c(C(c2cccc([N+](=O)[O-])c2)c2c(O)nc(SC)[nH]c2=O)c(=O)[nH]1 | -1.5 | 81.1* | 0.4 | -0.2 | -6.9 | 0.6 | -0.9 | -0.5
COC(=O)C(NC(=O)c1ccc(F)cc1)(Nc1nc(C)cs1)C(F)(F)F (stereo not drawn) | -2.8 | 2.2 | 0.6 | -0.3 | 1.5 | 4.4 | / | /
COCCN=c1scc(-c2ccco2)n1/N=C/c1ccc(O)c(O)c1O | 1.5 | 9.6 | -6.6 | -0.1 | -13.7 | 13.4 | / | /
Cc1cccc(OCc2n[nH]c(=S)n2C2CCCCC2)c1 | 5.5 | 20.8* | 3.5 | 0.3 | 1.3 | 13.1 | -0.4 | 0.1
O=S1(=O)N[C@@H](Cc2ccccc2)COc2cc(N3CCOCC3)ccc21 | -3.0 | -6.5 | 0.1 | 0.2 | 3.8 | 5.3 | / | /
OC(CN1CCCCC1)Cn1c2ccc(Cl)cc2c2cc(Cl)ccc21 (stereo not drawn) | 1.9 | 4.8 | 7.5 | -0.1 | -4.6 | -0.7 | / | /
O=C(CN(C1CC1)S(=O)(=O)c1ccc(S(=O)(=O)N2CCCCCC2)cc1)Nc1ccccc1 | -5.3 | 1.6 | -3.9 | 0.2 | -0.2 | 4.7 | / | /
COc1cccc(NC(=O)CN(C)C(=O)c2cc(-c3ccccc3)nn2-c2ccccc2)c1 | -0.7 | 5.3 | 4.3 | -0.4 | 1.4 | -15.7 | / | /
CCO[C@H]1OC(C(=O)Nc2ccccc2)=C[C@@H](c2ccc(Br)cc2)[C@@H]1CCCO | 8.6 | 23.8* | 1.1 | -0.2 | 5.0 | -11.8 | 7.1 | 1.6
CCc1c(-c2ccccc2)ncn1CCc1ccccc1OC | -2.3 | -6.9 | 1.6 | 0.5 | 1.4 | -5.2 | / | /
